Results filed as inconclusive are left out. Entries that show only a call come without a potency. Where a structure was tested more than once in an assay, its records may differ in their call. Calls of active or inactive are those of the source. Calls come from the whole dose curve; as a rule, active = well fitted curve in the direction sought with a large enough effect in the repeat runs; inconclusive = weak or mixed curves; inactive = no such curve, though single readings can be large; an effect the other way counts as inactive or inconclusive.
Tests used:
[1] = A CellTox Green Cytotoxicity Assay to monitor cytotoxicity in HEK293 cells - 32 hour (AID 1224881); note: nearly all actives have a fitted effect of over 40% in size; note: potency is the fitted concentration of half-maximal effect
Method in brief: (§1)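 Dead-cell fluorescence measured kinetically: asymmetric cyanine dye, HEK293, 600 cells/well, 5 h settle, 23 nL cpd/DMSO, 37 C, reads 0–40 h every 8 h.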

[2] = A CellTox Green Cytotoxicity Assay to monitor cytotoxicity in HepG2 cells - 32 hour (AID 1224883); note: nearly all actives have a fitted effect of over 50% in size; note: potency is the fitted concentration of half-maximal effect
Method in brief: (§2)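 First, HepG2 cells (600/well) mixed with reagent were plated; second, after 5 h at 37 C they received compounds via pintool; third, fluorescence was measured at 0 h through 40 h at 8 h intervals.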

[3] = qHTS RealTime-Glo MT Cell Viability Assay in HepG2 cells - 16 hour (AID 1224885); note: nearly all actives have a fitted effect of over 50% in size; note: potency is the fitted concentration of half-maximal effect
Method in brief: (§3)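 Compound treatment began 5 h after plating HepG2 cells (600/well) with NanoLuc luciferase and prosubstrate. Plates stayed at 37 C for 40 h; luminescence was captured at six time points, 0 h through 40 h.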

[4] = qHTS RealTime-Glo MT Cell Viability Assay in HEK293 cells - 24 hour (AID 1224886); note: nearly all actives have a fitted effect of over 50% in size; note: potency is the fitted concentration of half-maximal effect
Method in brief: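 Quantitative high-throughput screen of the Tox21 10K library in HEK293: cells and RealTime-Glo reagents plated together, compound added at 5 h, luminescence monitored through 40 h at 37 C.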

[5] = qHTS RealTime-Glo MT Cell Viability Assay in HEK293 cells - 8 hour (AID 1224887); note: nearly all actives have a fitted effect of over 50% in size; note: potency is the fitted concentration of half-maximal effect
Method in brief: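 600 HEK293 cells per well, dispensed already mixed with RealTime-Glo MT reagents. Compound dosing came 5 h later. The same wells were read for luminescence at 0, 8, 16, 24, 32 and 40 h of exposure at 37 C.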

[6] = A CellTox Green Cytotoxicity Assay to monitor cytotoxicity in HEK293 cells - 16 hour (AID 1224888); note: nearly all actives have a fitted effect of over 35% in size; note: potency is the fitted concentration of half-maximal effect
Method in brief: as §1

[7] = qHTS RealTime-Glo MT Cell Viability Assay in HepG2 cells - 0 hour (AID 1224889); note: nearly all actives have a fitted effect of over 50% in size; note: potency is the fitted concentration of half-maximal effect
Method in brief: as §3

[8] = A CellTox Green Cytotoxicity Assay to monitor cytotoxicity in HepG2 cells - 8 hour (AID 1224890); note: nearly all actives have a fitted effect of over 45% in size; note: potency is the fitted concentration of half-maximal effect
Method in brief: as §2

[9] = A CellTox Green Cytotoxicity Assay to monitor cytotoxicity in HEK293 cells - 8 hour (AID 1224884); note: nearly all actives have a fitted effect of over 35% in size; note: potency is the fitted concentration of half-maximal effect
Method in brief: as §1

[10] = A CellTox Green Cytotoxicity Assay to monitor cytotoxicity in HepG2 cells - 0 hour (AID 1224882); note: nearly all actives have a fitted effect of over 35% in size
Method in brief: as §2

| SMILES | Potency [1] | Potency [2] | Potency [3] | Potency [4] | Potency [5] | Potency [6] | Potency [7] | Potency [8] | Potency [9] | Potency [10] |
| --- | --- | --- | --- | --- | --- | --- | --- | --- | --- | --- |
| CCN(CC)C(=O)N[C@@H]1C=C2c3cccc4[nH]cc(c34)C[C@@H]2N(C)C1 | inactive | inactive | inactive | inactive | inactive | inactive | inactive | inactive | – | – |
| CC(C)N(C(=O)CCl)c1ccccc1 | inactive | 49 µM (active) | – | 49 µM (active) | inactive | inactive | inactive | inactive | inactive | – |
| Oc1cc(Cl)c(Cl)c(Cl)c1Cl | inactive | – | inactive | 47.8 µM (active) | – | inactive | inactive | inactive | – | – |
| O=S1(=O)OCC2C(CO1)C1(Cl)C(Cl)=C(Cl)C2(Cl)C1(Cl)Cl (centres undefined) | – | – | – | 19.5 µM (active) | – | inactive | inactive | inactive | inactive | inactive |
| Nc1c(Cl)c(Cl)c(Cl)c(Cl)c1Cl | inactive | – | inactive | inactive | inactive | – | inactive | – | inactive | – |
| O=[N+]([O-])C(Br)Br | – | – | inactive | 55 µM (active) | – | – | inactive | – | inactive | inactive |
| CCOP(=S)(OCC)SC(CCl)N1C(=O)c2ccccc2C1=O (centres undefined) | inactive | – | inactive | inactive | inactive | inactive | – | inactive | inactive | – |
| FC(F)C(F)(F)OCC(Cn1cncn1)c1ccc(Cl)cc1Cl (centres undefined) | – | 48.7 µM (active) | – | 21.7 µM (active) | – | inactive | inactive | – | inactive | inactive |
| CC(=O)[O][Sn]([c]1ccccc1)([c]1ccccc1)[c]1ccccc1 | 219 nM (active) | – | – | 0.0436 µM (active) | 0.123 µM (active) | 0.347 µM (active) | – | 13.8 µM (active) | 0.347 µM (active) | – |
| C[C@]12CC[C@H]3[C@@H](CCC4=CC(=O)CC[C@@H]43)[C@@H]1CC[C@@H]2OC(=O)CCc1ccco1 | – | inactive | inactive | inactive | inactive | inactive | inactive | inactive | – | – |
| CCc1cccc(C)c1N(C(=O)CCl)[C@@H](C)COC | – | 43.6 µM (active) | – | inactive | inactive | – | inactive | – | – | inactive |
| Nc1ccccc1-c1ccccc1 | – | inactive | inactive | inactive | inactive | inactive | inactive | inactive | inactive | inactive |
| c1ccc(Nc2ccc(Nc3ccccc3)cc2)cc1 | – | inactive | inactive | 21.8 µM (active) | 15.4 µM (active) | – | inactive | – | – | inactive |
| C[C@]12C/C(=C/O)C(=O)C[C@@H]1CC[C@@H]1[C@@H]2CC[C@@]2(C)[C@H]1CC[C@]2(C)O | 44.1 µM (active) and inactive | – | inactive | 49.4 µM (active) and inactive | inactive | inactive | inactive | inactive | inactive | – |
| CCN1CCC2(CC1)COc1cc3c(cc12)N(C(=O)c1ccc(-c2ccc(-c4nnc(C)o4)cc2C)cc1)CC3 | – | 45.2 µM (active) | 45.2 µM (active) | 12.7 µM (active) | 20.2 µM (active) | – | 20.2 µM (active) | 50.7 µM (active) | 50.7 µM (active) | inactive |
| CC(O)C(=O)[O][Hg][c]1ccccc1 (centres undefined) | 3090 nM (active) | 2.19 µM (active) | 2.19 µM (active) | 0.977 µM (active) | 1.55 µM (active) | 24.5 µM (active) | inactive | 2.75 µM (active) | – | – |
